# Target: AgAbp1
# Assay: SPOT peptide array binding signal intensity (averaged, normalized) (arbitrary units (background-subtracted, floor 0; scale differs between SH3 domains)); higher = stronger binding of the SH3 domain to the peptide
# Experimental: (§1)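 GST-tagged SH3 domains from S. cerevisiae (Sc), A. gossypii (Ag), C. albicans (Ca) and S. pombe (Sp) were incubated at 10 ug/ml overnight at 4 C on cellulose SPOT membranes carrying 292 synthetic 15-mer peptides mined from the S. cerevisiae proteome (cysteines replaced by serines). Binding was detected with anti-GST antibody, HRP secondary and chemiluminescence, quantified with Genespotter, and reported as normalized spot intensities averaged over biological replicates.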
row,Binder,SPOT peptide array binding signal intensity
1,RRSKSLPITPKSIFN,47

# Target: AgBbc1
# Assay: as above
# Experimental: as §1
row,Binder,SPOT peptide array binding signal intensity
1,RRSKSLPITPKSIFN,30.8

# Target: AgBem1-D1
# Assay: as above
# Experimental: as §1
row,Binder,SPOT peptide array binding signal intensity
1,RRSKSLPITPKSIFN,374

# Target: AgBzz1-D1
# Assay: as above
# Experimental: as §1
row,Binder,SPOT peptide array binding signal intensity
1,RRSKSLPITPKSIFN,59

# Target: AgBzz1-D2
# Assay: as above
# Experimental: as §1
row,Binder,SPOT peptide array binding signal intensity
1,RRSKSLPITPKSIFN,25

# Target: AgCyk3
# Assay: as above
# Experimental: as §1
row,Binder,SPOT peptide array binding signal intensity
1,RRSKSLPITPKSIFN,6.5

# Target: AgFus1
# Assay: as above
# Experimental: as §1
row,Binder,SPOT peptide array binding signal intensity
1,RRSKSLPITPKSIFN,79.5

# Target: AgHof1
# Assay: as above
# Experimental: as §1
row,Binder,SPOT peptide array binding signal intensity
1,RRSKSLPITPKSIFN,125

# Target: AgHse1
# Assay: as above
# Experimental: as §1
row,Binder,SPOT peptide array binding signal intensity
1,RRSKSLPITPKSIFN,306

# Target: AgLsb1
# Assay: as above
# Experimental: as §1
row,Binder,SPOT peptide array binding signal intensity
1,RRSKSLPITPKSIFN,1.5

# Target: AgLsb4
# Assay: as above
# Experimental: as §1
row,Binder,SPOT peptide array binding signal intensity
1,RRSKSLPITPKSIFN,78.5

# Target: AgMyo5
# Assay: as above
# Experimental: as §1
row,Binder,SPOT peptide array binding signal intensity
1,RRSKSLPITPKSIFN,0.5

# Target: AgNbp2
# Assay: as above
# Experimental: as §1
row,Binder,SPOT peptide array binding signal intensity
1,RRSKSLPITPKSIFN,27

# Target: AgRvs167
# Assay: as above
# Experimental: as §1
row,Binder,SPOT peptide array binding signal intensity
1,RRSKSLPITPKSIFN,0.667

# Target: AgSho1
# Assay: as above
# Experimental: as §1
row,Binder,SPOT peptide array binding signal intensity
1,RRSKSLPITPKSIFN,2230

# Target: AgSla1-D1-D2
# Assay: as above
# Experimental: as §1
row,Binder,SPOT peptide array binding signal intensity
1,RRSKSLPITPKSIFN,350

# Target: AgSla1-D3
# Assay: as above
# Experimental: as §1
row,Binder,SPOT peptide array binding signal intensity
1,RRSKSLPITPKSIFN,≤ 0

# Target: CaAbp1-D1
# Assay: as above
# Experimental: as §1
row,Binder,SPOT peptide array binding signal intensity
1,RRSKSLPITPKSIFN,144

# Target: CaAbp1-D2
# Assay: as above
# Experimental: as §1
row,Binder,SPOT peptide array binding signal intensity
1,RRSKSLPITPKSIFN,310

# Target: CaBbc1
# Assay: as above
# Experimental: as §1
row,Binder,SPOT peptide array binding signal intensity
1,RRSKSLPITPKSIFN,103

# Target: CaBem1-D1
# Assay: as above
# Experimental: as §1
row,Binder,SPOT peptide array binding signal intensity
1,RRSKSLPITPKSIFN,55

# Target: CaBzz1-D1
# Assay: as above
# Experimental: as §1
row,Binder,SPOT peptide array binding signal intensity
1,RRSKSLPITPKSIFN,146

# Target: CaBzz1-D2
# Assay: as above
# Experimental: as §1
row,Binder,SPOT peptide array binding signal intensity
1,RRSKSLPITPKSIFN,61

# Target: CaCyk3
# Assay: as above
# Experimental: as §1
row,Binder,SPOT peptide array binding signal intensity
1,RRSKSLPITPKSIFN,13.5

# Target: CaFus1
# Assay: as above
# Experimental: as §1
row,Binder,SPOT peptide array binding signal intensity
1,RRSKSLPITPKSIFN,368

# Target: CaHof1
# Assay: as above
# Experimental: as §1
row,Binder,SPOT peptide array binding signal intensity
1,RRSKSLPITPKSIFN,1

# Target: CaHse1
# Assay: as above
# Experimental: as §1
row,Binder,SPOT peptide array binding signal intensity
1,RRSKSLPITPKSIFN,1

# Target: CaLsb1
# Assay: as above
# Experimental: as §1
row,Binder,SPOT peptide array binding signal intensity
1,RRSKSLPITPKSIFN,1

# Target: CaLsb4
# Assay: as above
# Experimental: as §1
row,Binder,SPOT peptide array binding signal intensity
1,RRSKSLPITPKSIFN,57

# Target: CaMyo5
# Assay: as above
# Experimental: as §1
row,Binder,SPOT peptide array binding signal intensity
1,RRSKSLPITPKSIFN,3

# Target: CaNbp2
# Assay: as above
# Experimental: as §1
row,Binder,SPOT peptide array binding signal intensity
1,RRSKSLPITPKSIFN,128

# Target: CaRvs167
# Assay: as above
# Experimental: as §1
row,Binder,SPOT peptide array binding signal intensity
1,RRSKSLPITPKSIFN,2.33

# Target: CaRvs167-3
# Assay: as above
# Experimental: as §1
row,Binder,SPOT peptide array binding signal intensity
1,RRSKSLPITPKSIFN,8.25

# Target: CaSho1
# Assay: as above
# Experimental: as §1
row,Binder,SPOT peptide array binding signal intensity
1,RRSKSLPITPKSIFN,353

# Target: CaSla1-D1-D2
# Assay: as above
# Experimental: as §1
row,Binder,SPOT peptide array binding signal intensity
1,RRSKSLPITPKSIFN,1140

# Target: CaSla1-D3
# Assay: as above
# Experimental: as §1
row,Binder,SPOT peptide array binding signal intensity
1,RRSKSLPITPKSIFN,0.5

# Target: ScAbp1
# Assay: as above
# Experimental: as §1
row,Binder,SPOT peptide array binding signal intensity
1,RRSKSLPITPKSIFN,84

# Target: ScBbc1
# Assay: as above
# Experimental: as §1
row,Binder,SPOT peptide array binding signal intensity
1,RRSKSLPITPKSIFN,11

# Target: ScBem1-D1
# Assay: as above
# Experimental: as §1
row,Binder,SPOT peptide array binding signal intensity
1,RRSKSLPITPKSIFN,88

# Target: ScBzz1-D1
# Assay: as above
# Experimental: as §1
row,Binder,SPOT peptide array binding signal intensity
1,RRSKSLPITPKSIFN,31

# Target: ScBzz1-D2
# Assay: as above
# Experimental: as §1
row,Binder,SPOT peptide array binding signal intensity
1,RRSKSLPITPKSIFN,12.5

# Target: ScCyk3
# Assay: as above
# Experimental: as §1
row,Binder,SPOT peptide array binding signal intensity
1,RRSKSLPITPKSIFN,54

# Target: ScFus1
# Assay: as above
# Experimental: as §1
row,Binder,SPOT peptide array binding signal intensity
1,RRSKSLPITPKSIFN,47.5

# Target: ScHof1
# Assay: as above
# Experimental: as §1
row,Binder,SPOT peptide array binding signal intensity
1,RRSKSLPITPKSIFN,≤ 0

# Target: ScHse1
# Assay: as above
# Experimental: as §1
row,Binder,SPOT peptide array binding signal intensity
1,RRSKSLPITPKSIFN,420

# Target: ScLsb1
# Assay: as above
# Experimental: as §1
row,Binder,SPOT peptide array binding signal intensity
1,RRSKSLPITPKSIFN,2.5

# Target: ScLsb2
# Assay: as above
# Experimental: as §1
row,Binder,SPOT peptide array binding signal intensity
1,RRSKSLPITPKSIFN,1

# Target: ScLsb3
# Assay: as above
# Experimental: as §1
row,Binder,SPOT peptide array binding signal intensity
1,RRSKSLPITPKSIFN,≤ 0

# Target: ScLsb4
# Assay: as above
# Experimental: as §1
row,Binder,SPOT peptide array binding signal intensity
1,RRSKSLPITPKSIFN,8

# Target: ScMyo3
# Assay: as above
# Experimental: as §1
row,Binder,SPOT peptide array binding signal intensity
1,RRSKSLPITPKSIFN,8.5

# Target: ScMyo5
# Assay: as above
# Experimental: as §1
row,Binder,SPOT peptide array binding signal intensity
1,RRSKSLPITPKSIFN,2

# Target: ScNbp2
# Assay: as above
# Experimental: as §1
row,Binder,SPOT peptide array binding signal intensity
1,RRSKSLPITPKSIFN,47

# Target: ScPex13
# Assay: as above
# Experimental: as §1
row,Binder,SPOT peptide array binding signal intensity
1,RRSKSLPITPKSIFN,≤ 0

# Target: ScRvs167
# Assay: as above
# Experimental: as §1
row,Binder,SPOT peptide array binding signal intensity
1,RRSKSLPITPKSIFN,0.333

# Target: ScSho1
# Assay: as above
# Experimental: as §1
row,Binder,SPOT peptide array binding signal intensity
1,RRSKSLPITPKSIFN,4000

# Target: ScSla1-D1-D2
# Assay: as above
# Experimental: as §1
row,Binder,SPOT peptide array binding signal intensity
1,RRSKSLPITPKSIFN,2340

# Target: ScSla1-D3
# Assay: as above
# Experimental: as §1
row,Binder,SPOT peptide array binding signal intensity
1,RRSKSLPITPKSIFN,54

# Target: SpAbp1-D1
# Assay: as above
# Experimental: as §1
row,Binder,SPOT peptide array binding signal intensity
1,RRSKSLPITPKSIFN,205

# Target: SpBbc1
# Assay: as above
# Experimental: as §1
row,Binder,SPOT peptide array binding signal intensity
1,RRSKSLPITPKSIFN,1.5

# Target: SpBzz1-D1
# Assay: as above
# Experimental: as §1
row,Binder,SPOT peptide array binding signal intensity
1,RRSKSLPITPKSIFN,204

# Target: SpBzz1-D2
# Assay: as above
# Experimental: as §1
row,Binder,SPOT peptide array binding signal intensity
1,RRSKSLPITPKSIFN,≤ 0
2,LSKRLPLRFPEHTSS,≤ 0

# Target: SpCyk3
# Assay: as above
# Experimental: as §1
row,Binder,SPOT peptide array binding signal intensity
1,RRSKSLPITPKSIFN,3
2,LSKRLPLRFPEHTSS,≤ 0

# Target: SpHof1
# Assay: as above
# Experimental: as §1
row,Binder,SPOT peptide array binding signal intensity
1,RRSKSLPITPKSIFN,2190
2,LSKRLPLRFPEHTSS,86

# Target: SpHof1-2
# Assay: as above
# Experimental: as §1
row,Binder,SPOT peptide array binding signal intensity
1,RRSKSLPITPKSIFN,1340
2,LSKRLPLRFPEHTSS,36.2

# Target: SpHof1-3
# Assay: as above
# Experimental: as §1
row,Binder,SPOT peptide array binding signal intensity
1,RRSKSLPITPKSIFN,1120
2,LSKRLPLRFPEHTSS,538

# Target: SpHse1
# Assay: as above
# Experimental: as §1
row,Binder,SPOT peptide array binding signal intensity
1,RRSKSLPITPKSIFN,216
2,LSKRLPLRFPEHTSS,403

# Target: SpLsb1
# Assay: as above
# Experimental: as §1
row,Binder,SPOT peptide array binding signal intensity
1,RRSKSLPITPKSIFN,≤ 0
2,LSKRLPLRFPEHTSS,4.75

# Target: SpLsb4
# Assay: as above
# Experimental: as §1
row,Binder,SPOT peptide array binding signal intensity
1,RRSKSLPITPKSIFN,64.5
2,LSKRLPLRFPEHTSS,1200

# Target: SpMyo1
# Assay: as above
# Experimental: as §1
row,Binder,SPOT peptide array binding signal intensity
1,RRSKSLPITPKSIFN,24.8
2,LSKRLPLRFPEHTSS,3.75

# Target: SpNbp2
# Assay: as above
# Experimental: as §1
row,Binder,SPOT peptide array binding signal intensity
1,RRSKSLPITPKSIFN,39.5
2,LSKRLPLRFPEHTSS,32

# Target: SpPex13
# Assay: as above
# Experimental: as §1
row,Binder,SPOT peptide array binding signal intensity
1,RRSKSLPITPKSIFN,5
2,LSKRLPLRFPEHTSS,2

# Target: SpRvs167
# Assay: as above
# Experimental: as §1
row,Binder,SPOT peptide array binding signal intensity
1,RRSKSLPITPKSIFN,4.33
2,LSKRLPLRFPEHTSS,143

# Target: SpSla1-D1-D2
# Assay: as above
# Experimental: as §1
row,Binder,SPOT peptide array binding signal intensity
1,RRSKSLPITPKSIFN,1130
2,LSKRLPLRFPEHTSS,≤ 0

# Target: SpSla1-D3
# Assay: as above
# Experimental: as §1
row,Binder,SPOT peptide array binding signal intensity
1,RRSKSLPITPKSIFN,≤ 0
2,LSKRLPLRFPEHTSS,≤ 0
